Laboratory results from PubChem BioAssay (NCATS).
Results filed as inconclusive are left out. Entries that show only a call come without a potency. Unmarked numbers belong to inactive results. Calls of active or inactive are those of the source. The call rests on the fitted dose curve; in most records, active means well fitted curve in the direction sought with a large enough effect; inconclusive means small, poorly fitted or top-dose-only effect, or another doubt; inactive means no such curve, though single readings can be large; an effect the other way counts as inactive or inconclusive.

How the values were obtained:
[1] = target: Rap guanine nucleotide exchange factor 3 (Homo sapiens) (UniProt O95398); experiment: Confirmatory qHTS for antagonist of cAMP-regulated guanine nucleotide exchange factor 3 (EPAC1) (AID 1645880); further: nearly all actives have a fitted effect of over 55% in size; further: potency means the concentration at half of the fitted maximal effect
Summary of the method: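 Nucleotide exchange uses 100 nM EPAC1, 250 nM RAP1B-BODIPY-GDP and 50 uM GDP, with compounds in a concentration-titration series. After 5 min at room temperature, fluorescence (480 nm ex/540 nm em) is read every 5 min for 30 min. Data are normalized to control ATA and DMSO.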

[2] = target: Rap guanine nucleotide exchange factor 3 (Homo sapiens) (UniProt O95398); experiment: Confirmatory qHTS for agonist of cAMP-regulated guanine nucleotide exchange factor 3 (EPAC1) (AID 1645881);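 further: EPAC1 catalysed release of BODIPY-GDP from Rap1B seen as fluorescence loss; nearly all actives have a fitted effect of over 75% in size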
[3] = target: Rap guanine nucleotide exchange factor 4 (Homo sapiens) (UniProt Q8WZA2); experiment: Confirmatory qHTS for agonist of cAMP-regulated guanine nucleotide exchange factor 4 (EPAC2) (AID 1645884);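 further: nucleotide exchange releases bodipy-GDP from Rap1 and this lowers its fluorescence; nearly all actives have a fitted effect of over 65% in size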
[4] = target: Rap guanine nucleotide exchange factor 4 (Homo sapiens) (UniProt Q8WZA2); experiment: Confirmatory qHTS for antagonist of cAMP-regulated guanine nucleotide exchange factor 4 (EPAC2) (AID 1645885); further: nearly all actives have a fitted effect of over 25% in size; further: potency means the concentration at half of the fitted maximal effect
[5] = target: Rap guanine nucleotide exchange factor 3 (Homo sapiens) (UniProt O95398); experiment: Counterscreen qHTS for antagonist of cAMP-regulated guanine nucleotide exchange factor 3 (EPAC1) (AID 1645888);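 further: fluorescence loss as bound BODIPY-GDP is released from Rap1B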
Summary of the method: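 Rap1B–BODIPY-GDP (250 nM) with 50 uM GDP; compounds pin-transferred to 9.74 nM–152 uM final (activator) or from 7.32 nM upwards (inhibitor). Fluorescence Ex/Em 480/540 nm read at 5 and 30 min, then after adding cAMP or buffer, at room temperature.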

Sequence of Rap guanine nucleotide exchange factor 3 (Homo sapiens) (O95398 whole entry, looked up): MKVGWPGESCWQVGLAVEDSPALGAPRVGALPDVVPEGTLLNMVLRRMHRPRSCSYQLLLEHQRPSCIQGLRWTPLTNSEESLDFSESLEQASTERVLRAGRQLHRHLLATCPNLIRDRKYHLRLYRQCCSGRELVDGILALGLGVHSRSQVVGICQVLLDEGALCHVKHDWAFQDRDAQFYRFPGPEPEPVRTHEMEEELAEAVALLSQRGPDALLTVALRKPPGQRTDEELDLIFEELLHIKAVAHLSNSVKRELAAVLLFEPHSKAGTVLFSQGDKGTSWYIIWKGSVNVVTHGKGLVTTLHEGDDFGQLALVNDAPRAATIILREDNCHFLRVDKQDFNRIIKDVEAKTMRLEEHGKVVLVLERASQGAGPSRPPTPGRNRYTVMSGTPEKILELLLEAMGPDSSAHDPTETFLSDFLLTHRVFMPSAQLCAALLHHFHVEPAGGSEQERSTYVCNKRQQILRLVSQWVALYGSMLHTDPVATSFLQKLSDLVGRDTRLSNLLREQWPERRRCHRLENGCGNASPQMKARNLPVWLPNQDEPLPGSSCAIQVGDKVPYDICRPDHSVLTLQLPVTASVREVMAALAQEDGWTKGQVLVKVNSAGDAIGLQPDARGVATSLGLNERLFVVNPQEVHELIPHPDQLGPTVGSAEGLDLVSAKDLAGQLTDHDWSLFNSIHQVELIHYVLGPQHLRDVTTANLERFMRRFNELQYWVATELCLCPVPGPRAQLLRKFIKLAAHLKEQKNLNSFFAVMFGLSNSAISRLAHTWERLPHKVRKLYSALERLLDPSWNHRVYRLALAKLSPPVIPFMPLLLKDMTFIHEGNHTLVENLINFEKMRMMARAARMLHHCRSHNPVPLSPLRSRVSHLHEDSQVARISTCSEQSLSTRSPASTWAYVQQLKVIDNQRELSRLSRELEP
Sequence of Rap guanine nucleotide exchange factor 4 (Homo sapiens) (Q8WZA2 whole entry, looked up): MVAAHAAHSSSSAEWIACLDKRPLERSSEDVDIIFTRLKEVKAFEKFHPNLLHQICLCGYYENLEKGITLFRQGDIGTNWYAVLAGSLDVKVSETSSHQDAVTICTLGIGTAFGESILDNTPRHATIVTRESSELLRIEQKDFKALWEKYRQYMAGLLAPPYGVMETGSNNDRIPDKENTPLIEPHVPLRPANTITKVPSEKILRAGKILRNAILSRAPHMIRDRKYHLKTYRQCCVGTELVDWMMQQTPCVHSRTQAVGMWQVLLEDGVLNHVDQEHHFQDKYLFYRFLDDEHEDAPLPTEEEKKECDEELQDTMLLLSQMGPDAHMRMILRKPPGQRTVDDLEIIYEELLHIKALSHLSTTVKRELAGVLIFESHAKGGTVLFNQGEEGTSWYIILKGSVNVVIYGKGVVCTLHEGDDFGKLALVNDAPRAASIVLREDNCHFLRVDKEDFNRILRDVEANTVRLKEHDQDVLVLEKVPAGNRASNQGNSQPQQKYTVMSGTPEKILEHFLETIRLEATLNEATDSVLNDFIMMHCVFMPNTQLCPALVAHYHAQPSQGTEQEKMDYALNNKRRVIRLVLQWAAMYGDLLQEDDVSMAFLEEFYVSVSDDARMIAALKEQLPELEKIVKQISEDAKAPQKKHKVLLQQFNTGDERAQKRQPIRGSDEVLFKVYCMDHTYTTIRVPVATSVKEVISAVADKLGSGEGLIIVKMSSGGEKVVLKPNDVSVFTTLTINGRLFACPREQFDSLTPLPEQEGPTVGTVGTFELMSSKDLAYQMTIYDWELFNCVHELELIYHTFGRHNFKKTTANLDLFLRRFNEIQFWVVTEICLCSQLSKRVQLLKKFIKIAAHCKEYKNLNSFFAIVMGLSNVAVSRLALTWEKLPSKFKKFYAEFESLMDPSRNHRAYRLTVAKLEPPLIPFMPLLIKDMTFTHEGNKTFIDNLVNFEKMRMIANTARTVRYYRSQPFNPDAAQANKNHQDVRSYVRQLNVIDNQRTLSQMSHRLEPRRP

Row | SMILES | Potency [1] | Potency [2] | Potency [3] | Potency [4] | Potency [5] | activation [3] | activity change, negative = inhibition [5] | outcome [4]
1 | COc1ccc(OC)c(Nc2ncc3c(n2)CCN(Cc2cc(OC)c(OC)c(OC)c2)C3)c1 | inactive | inactive | inactive | inactive | inactive | – | – | –
2 | CCc1nc2ccc(C(=O)N(C)Cc3ccccc3)cn2c1N(CC)Cc1cccc(Br)c1 | inactive | inactive | – | inactive | – | 3.66% [at 17.1 µM, percent relative to cAMP agonist control] | -21% [at 30.8 µM] | –
3 | OC1CCN(c2c3c(nc4cc(-c5cccc(F)c5)nn24)CCCC3)CC1 | inactive | inactive | inactive | inactive | inactive | – | – | –
4 | Cc1ccccc1OCCC(=O)OCC(=O)NC1CCCCC1 | inactive | inactive | – | inactive | – | 3.43% [at 17.1 µM, percent relative to cAMP agonist control] | 6.94% [at 30.8 µM] | –
5 | CCCN1CCN(S(=O)(=O)c2ccc3c(c2)NC(=O)C(C)C(=O)N3)CC1 (stereo not given) | inactive | inactive | inactive | inactive | inactive | – | – | –
6 | CCOC(=O)c1[nH]c(C)c(C(=O)NC(C)(C)C)c1C | inactive | inactive | inactive | inactive | inactive | – | – | –
7 | COc1cc2c(-c3ccc4c(c3)OCO4)c(-c3ccsc3)oc(=O)c2cc1OC | inactive | inactive | – | inactive | – | 13.2% [at 17.1 µM, percent relative to cAMP agonist control] | 10.4% [at 30.8 µM] | –
8 | O=C(Nc1cccs1)Nc1ccccc1Cl | inactive | inactive | – | inactive | – | 6.52% [at 17.1 µM, percent relative to cAMP agonist control] | 6.73% [at 30.8 µM] | –
9 | Cc1ccc(N(CCC#N)C(=O)COC(=O)c2ccccc2SCC(=O)N2CCCC2)cc1 | inactive | inactive | inactive | inactive | inactive | – | – | –
10 | CN(C)CC/C=C1/c2ccccc2Sc2c(O)cc(Cl)cc21 | inactive | inactive | inactive | inactive | inactive | – | – | –
11 | CC(C(=O)NC1CC(C)(C)NC(C)(C)C1)c1ccc([N+](=O)[O-])cc1 (stereo not given) | inactive | inactive | inactive | inactive | inactive | – | – | –
12 | O=C1NC(=O)C(c2ccccc2)(c2ccccc2)N1S(=O)(=O)c1ccccc1 | inactive | inactive | inactive | inactive | inactive | – | – | –
13 | COc1ccc(OC)c(NC(=O)CN(C)CCOc2ccc(Br)cc2)c1 | inactive | inactive | inactive | inactive | inactive | – | – | –
14 | Cc1ccc(NC(=O)C2CCCN2S(=O)(=O)c2cccc3nsnc23)c(Br)c1 (stereo not given) | inactive | inactive | inactive | – | inactive | – | – | inactive [at 12.7 µM]
15 | CC1CCc2[nH]c3ccc(C(=O)N(C)CC(=O)Nc4ccccc4Br)cc3c2C1 (stereo not given) | inactive | inactive | inactive | inactive | inactive | – | – | –
16 | Cc1cccc(Nc2c([N+](=O)[O-])c(=O)oc3ccccc23)c1 | inactive | inactive | inactive | inactive | inactive | – | – | –
17 | Cc1ccc(N2C(=O)c3ccccc3C2C(=O)c2ccc(O)cc2O)cc1 (stereo not given) | inactive | inactive | inactive | inactive | inactive | – | – | –
18 | Cc1cccc(N2CCN(c3ccc(C(=O)O)cc3NC(=O)c3ccccc3F)CC2C)c1 (stereo not given) | 84.9 µM (active) | inactive | inactive | – | inactive | – | – | inactive [at 12.7 µM]
19 | CN(C)c1nc(Oc2ccc(=O)[nH]n2)nc(N2CCOCC2)n1 | inactive | inactive | inactive | inactive | inactive | – | – | –
20 | CCc1cc2c(-c3ccccc3)cc(=O)oc2cc1OCC(=O)NCC1CCC(C(=O)O)CC1 (stereo not given) | inactive | inactive | inactive | inactive | inactive | – | – | –
21 | CCOc1ccc(-n2c(=O)[nH]cc(C(=O)Nc3ccc(OC)c(OC)c3)c2=O)cc1 | inactive | inactive | inactive | inactive | inactive | – | – | –
22 | CSCc1cc(N(C)c2ccccc2)nc(-c2ccccc2)n1 | inactive | inactive | inactive | 6.01 µM (active) | inactive | – | – | –
23 | CC(C)(C)n1cnc2cc(NCc3ccccc3Cl)ccc21 | 84.9 µM (active) | inactive | inactive | inactive | inactive | – | – | –
24 | Cc1[nH]n(-c2ccccc2)c(=O)c1C(c1cccc([N+](=O)[O-])c1O)c1c(C)[nH]n(-c2ccccc2)c1=O | 44.7 µM (active) | inactive | – | inactive | – | 0.393% [at 17.1 µM, percent relative to cAMP agonist control] | 23.8% [at 30.8 µM] | –

Row | SMILES | Potency [1] | Potency [2] | Potency [3] | Potency [4] | Potency [5] | activation [3] | activity change, negative = inhibition [5] | outcome [4]
25 | O=S(=O)(c1cc(O)ccc1O)c1cccc2c(S(=O)(=O)c3cc(O)ccc3O)cccc12 | 44.7 µM (active) | inactive | – | inactive | – | 5.63% [at 17.1 µM, percent relative to cAMP agonist control] | -9.89% [at 30.8 µM] | –
26 | COc1ccc(CCNC(=O)CSc2nc3nc(C)c(Cc4ccc(C)cc4)c(C)n3n2)cc1OC | inactive | inactive | inactive | inactive | inactive | – | – | –
27 | O=C1C(c2ccccc2)=[N+]([O-])c2ccccc21 | inactive | inactive | inactive | inactive | inactive | – | – | –
28 | Cc1ccc([C@H]2C(C(=O)O)=CC[C@@H](c3ccc(Cl)c(Cl)c3)N2S(=O)(=O)c2ccc(C)cc2)cc1 | 56.2 µM (active) | inactive | – | inactive | – | 12.8% [at 17.1 µM, percent relative to cAMP agonist control] | -5.89% [at 30.8 µM] | –
29 | CCCCN(CCCC)S(=O)(=O)c1ccc(C(=O)Nc2sc3c(c2C(N)=O)CCN(CC)C3)cc1 | inactive | inactive | inactive | inactive | inactive | – | – | –
30 | C/C(=N\N1C(=O)c2ccccc2NC1c1ccco1)c1ccccc1O (stereo not given) | 75.7 µM (active) | inactive | inactive | inactive | inactive | – | – | –
31 | CS(=O)(=O)Nc1ccc(C2=NN(C(=O)c3cccc(F)c3)C(c3cccs3)C2)cc1 (stereo not given) | inactive | inactive | inactive | inactive | inactive | – | – | –
32 | Fc1cc(F)c(F)c(SCn2cc(Br)cn2)c1F | inactive | inactive | – | inactive | – | 5.6% [at 17.1 µM, percent relative to cAMP agonist control] | -7.43% [at 30.8 µM] | –
33 | Cc1ccc2nc3sc(C(=O)NCc4ccco4)c(N)c3cc2c1 | inactive | inactive | – | inactive | – | 2.22% [at 17.1 µM, percent relative to cAMP agonist control] | 3.21% [at 30.8 µM] | –
34 | CS(=O)(=O)N1N=C(c2ccco2)CC1c1ccc(Cl)cc1Cl (stereo not given) | inactive | inactive | – | inactive | – | 0.361% [at 17.1 µM, percent relative to cAMP agonist control] | 3.91% [at 30.8 µM] | –
35 | Cc1cccc(C(=O)Nc2cccc(C(=O)OCc3cc(=O)n4c5c(sc4n3)CCCC5)c2)c1 | inactive | inactive | inactive | inactive | inactive | – | – | –
36 | CCc1ccc(S(=O)(=O)/N=C2\C=C(Nc3cccc(C(=O)O)c3)C(=O)c3ccccc32)cc1 | 37.9 µM (active) | inactive | inactive | 0.379 µM (active) | inactive | – | – | –
37 | CSc1nnc(-c2ccccc2)c(-c2ccccc2)n1 | inactive | inactive | inactive | 19 µM (active) | inactive | – | – | –
38 | Cc1cccc(C)c1Nc1c(-c2ccccc2F)nc2cccc(C)n12 | 75.7 µM (active) | inactive | inactive | inactive | inactive | – | – | –
39 | COC(=O)CSc1nc2sc3c(c2c(=O)n1-c1ccc(OC)cc1)CCN(C)C3 | inactive | inactive | inactive | inactive | inactive | – | – | –
40 | CN1CCN(C2=C(Cl)C(=O)c3ccccc3C2=O)CC1 | 25.1 µM (active) | inactive | – | inactive | – | 11% [at 17.1 µM, percent relative to cAMP agonist control] | 17.9% [at 30.8 µM] | –
41 | COc1cc(/C=C/C(=O)OCC(=O)Nc2oc(C)c3c(C)n[nH]c(=O)c23)ccc1OC(F)F | inactive | inactive | inactive | inactive | inactive | – | – | –
42 | O=C1/C(=C/C=C/c2ccco2)SC(=S)N1NS(=O)(=O)c1ccccc1 | 5.62 µM (active) | inactive | – | inactive | – | 11.3% [at 17.1 µM, percent relative to cAMP agonist control] | 17.5% [at 30.8 µM] | –
43 | CCN(CC)CCn1c2c(c(SCC(=O)Nc3nc4ccccc4s3)nc1=O)CCCC2 | inactive | inactive | inactive | inactive | inactive | – | – | –
44 | COC(=O)c1c(SC)nc2ccccc2c1OCc1cccc(C)c1 | inactive | inactive | inactive | inactive | inactive | – | – | –
45 | COC(=O)c1ccc2nc(-c3ccccc3)c(Cc3ccc(C)cc3)n2c1 | inactive | inactive | inactive | inactive | inactive | – | – | –
46 | CCN(CC)S(=O)(=O)c1c(Br)cc(C)cc1Br | inactive | inactive | – | 3.79 µM (active) | – | 0.523% [at 17.1 µM, percent relative to cAMP agonist control] | -9.59% [at 30.8 µM] | –
47 | Nc1c(C(=O)Nc2ccc3c(c2)OCCO3)nnn1Cc1cccc(Br)c1 | inactive | inactive | – | inactive | – | 11.4% [at 17.1 µM, percent relative to cAMP agonist control] | -24.5% [at 30.8 µM] | –
